These results are taken from PubChem BioAssay (NCATS).

Inconclusive results are not listed. A number with no mark means an inactive call. Calls of active or inactive are those of the source. Calls come from the whole dose curve; as a rule, active = well fitted curve in the direction sought with a large enough effect; inconclusive = small, poorly fitted or top-dose-only effect, or another doubt; inactive = no such curve, though single readings can be large; an effect the other way counts as inactive or inconclusive. Peptide text beside a SMILES is read from it. * marks the point of attachment. Cbz = O=C(OCc1ccccc1)*; CH2F = FC*

Assay [1] has as its target Cellular tumor antigen p53 (Homo sapiens) (UniProt P04637). Nature of the assay: Primary qHTS for small molecule compounds that upregulate eGFP-tagged delta133p53alpha (in N-terminal) cells. (AID 2060322).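 For activation: series mostly up to about 56 µM; 0% = DMSO vehicle and 100% = reference activator.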 Note: nearly all actives have a fitted effect of over 75% in size. Note: potency is the fitted concentration of half-maximal effect. The note with it: NCI-H358 eGFP-delta133p53alpha fluorescence, 24 h; activation: hits give high values. An outline of the steps: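 NCI-H358 cells pre-induced 24 h with 10 ng/ml doxycycline to express N-terminal eGFP-delta133p53alpha, then dosed 24 h at 37C without doxycycline; fixed, Hoechst-stained, GFP intensity by laser scanning cytometry, normalized to DMSO (0%) and 57.5 uM 5-azacytidine (100%).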
(Quantitative high-throughput screening tests each substance at several concentrations.)

Assay [2] has as its target Aldehyde dehydrogenase, mitochondrial (Homo sapiens) (UniProt P05091). Put plainly: qHTS for Inhibitors of the Aldehyde Dehydrogenase Family (ALDH2) Primary screen (AID 2061308).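 Note: plate controls were vehicle for no effect and reference inhibitor for full effect; nearly all actives have a fitted effect of over 55% in size.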
Assay [3] concerns the target Retinaldehyde dehydrogenase 3 (Homo sapiens) (UniProt P47895). Nature of the assay: qHTS for Inhibitors of the Aldehyde Dehydrogenase Family (ALDH1A3) Primary screen (AID 2061315).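 Note: plate controls were DMSO vehicle for no effect and reference inhibitor for full effect.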

Chain of Cellular tumor antigen p53 (Homo sapiens) (P04637 whole entry, looked up): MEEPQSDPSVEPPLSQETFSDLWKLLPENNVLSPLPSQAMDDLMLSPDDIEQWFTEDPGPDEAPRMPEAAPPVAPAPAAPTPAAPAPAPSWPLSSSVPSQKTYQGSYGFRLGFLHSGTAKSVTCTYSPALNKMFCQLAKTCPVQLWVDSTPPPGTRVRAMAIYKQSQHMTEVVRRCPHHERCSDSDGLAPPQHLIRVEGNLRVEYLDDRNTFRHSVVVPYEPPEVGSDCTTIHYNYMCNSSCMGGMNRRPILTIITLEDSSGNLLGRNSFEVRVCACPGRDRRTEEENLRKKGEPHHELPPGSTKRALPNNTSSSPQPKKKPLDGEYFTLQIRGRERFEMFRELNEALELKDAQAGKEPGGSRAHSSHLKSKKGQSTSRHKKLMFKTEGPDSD

Consider `C[C@@H]1O[C@@H](O[C@H]2[C@H](OC(=O)[C@]34CCC(C)(C)C[C@H]3C3=CCC5[C@@]6(C)C[C@H](O)[C@H](O[C@@H]7O[C@H](CO[C@@H]8OC[C@H](O)[C@H](O)[C@H]8O)[C@@H](O)[C@H](O)[C@H]7O)C(C)(C)C6CC[C@@]5(C)[C@]3(C)C[C@H]4O)OC[C@@H](O)[C@@H]2O)[C@H](O)[C@H](O[C@@H]2OC[C@](O)(CO)[C@H]2O)[C@H]1O[C@@H]1OC[C@H](O)[C@H](O[C@@H]2OC[C@@H](O)[C@H](O)[C@H]2O)[C@H]1O` (stereo partly specified), for which, in assay [1], the activation is 8.93%. The figures for the activity change, negative = inhibition in assay [2] and in assay [3] were -4.16% [at 11.2 µM] and 0.994% [at 11.2 µM], respectively.

As for `C[C@@H]1O[C@@H](O[C@H]2[C@H](OC(=O)[C@]34CCC(C)(C)C[C@H]3C3=CCC5[C@@]6(C)C[C@H](O)[C@H](O[C@@H]7O[C@H](CO)[C@@H](O)[C@H](O)[C@H]7O)[C@@](C)(CO)C6[C@H](O)C[C@@]5(C)[C@]3(C)C[C@H]4O)OC[C@H](O)[C@@H]2O)[C@H](O)[C@H](O)[C@H]1O[C@@H]1OC[C@@H](O)[C@H](O[C@H]2OC[C@](O)(CO)[C@H]2O)[C@H]1O` (stereo partly specified), the activation in assay [1] was 27.7%. Besides, the figures for the activity change, negative = inhibition in assay [2] and in assay [3] were 5.31% [at 11.2 µM] and -7.49% [at 11.2 µM], respectively.

With `COc1cc(C(C)=O)c(OC)c2c1OC(C)(C)C=C2`, the activation in assay [1] is 6.25%. Also, the Potency entry in assay [2] and in assay [3] was “inactive” each time.

For `COc1c2ccoc2nc2c(OC)c(O[C@@H]3O[C@@H](C)[C@H](O)[C@@H](O[C@@H]4O[C@H](CO)[C@@H](O)[C@H](O)[C@H]4O)[C@H]3OC(C)=O)ccc12`, in assay [1], the activation was 27.7%. Besides, the Potency entry in assay [2] and in assay [3] was “inactive” in each case.

`CCN(Cc1cccnc1)C(=O)CN(c1ccc(OC)nc1)S(=O)(=O)c1ccccc1C`: the activation in assay [1] was -3%. Besides, the Potency result in assay [2] and in assay [3] was “inactive” in each case.

For `CN1CCN(Cc2ccc(-c3cnc4[nH]cc(-c5ccc6[nH]ccc6c5)c4c3)cc2)CC1`, in assay [1], the Potency was 23.9 µM (active). Further, the Potency result in assay [2] and in assay [3] was “inactive” throughout.

Turning to `C=CC1(C)CC=C2C(CCC3C(C)(C(=O)O)CCCC23C)C1` (stereo unspecified), in assay [1], the activation is -1.53%. For the same compound, the Potency entry in assay [2] and in assay [3] was “inactive” in each case.

For `C[C@@H]1O[C@@H](O[C@H]2[C@H](OC(=O)[C@]34CCC(C)(C)C[C@H]3C3=CCC5[C@@]6(C)CC[C@H](O[C@@H]7O[C@H](CO[C@@H]8OC[C@H](O)[C@H](O)[C@H]8O)[C@@H](O)[C@H](O)[C@H]7O)C(C)(C)C6CC[C@@]5(C)[C@]3(C)C[C@H]4O)OC[C@@H](O)[C@@H]2O)[C@H](O)[C@H](O)[C@H]1O[C@@H]1OC[C@H](O)[C@H](O[C@@H]2OC[C@@H](O)[C@H](O)[C@H]2O)[C@H]1O` (stereo partly specified), in assay [1], the activation was 3.82%. Further, the values for the activity change, negative = inhibition in assay [2] and in assay [3] were 2.19% [at 11.2 µM] and 8.01% [at 11.2 µM], respectively.

As for `CC(C)(C)[C@H](NC(=O)c1ccc(N)c(Cl)c1)C(=O)N1CCC[C@H]1C(=O)N[C@H](C#N)CC(=O)O`, the activation in assay [1] was -7%. Besides, the Potency entry in assay [2] and in assay [3] was “inactive” each time.

Take `C=C1CCC2[C@@](C)(C=O)CCC[C@]2(C)[C@H]1CC/C(C)=C/CO` (stereo partly specified): in assay [1], the activation is 18.3%. For the same compound, the Potency result in assay [2] and in assay [3] was “inactive” each time.

`CC1(C)C(=O)N2c3ccccc3C(O)(CC(C(=O)O)n3cnc4ccccc4c3=O)C2N1O` (stereo unspecified): in assay [1], the activation was 16%. Further, the Potency result in assay [2] and in assay [3] was “inactive” each time.

`C=C(C(=O)O)C1CCC(C)C2CCC(=O)OC2(C)C1` (stereo unspecified): in assay [1], the activation was 18.8%. In addition, the Potency entry in assay [2] and in assay [3] was “inactive” each time.

Consider `Cc1occc(=O)c1O[C@@H]1O[C@H](CO)[C@@H](O)[C@H](O)[C@H]1O`, for which the activation in assay [1] was 11.6%. In addition, the Potency result in assay [2] and in assay [3] was “inactive” in each case.

Take `C/C=C(\C)C(=O)OC[C@H]1O[C@H](O[C@H]2O[C@H](CO)[C@@H](OC(=O)/C(C)=C/C)[C@H](O)[C@H]2O[C@@H]2O[C@H](CO)[C@@H](O)[C@H](O)[C@H]2O)[C@H](O[C@@H]2O[C@H](CO)[C@@H](O)[C@H](O)[C@H]2O)[C@@H](O)[C@@H]1O`: the activation in assay [1] is -4.46%. Further, the Potency result in assay [2] and in assay [3] was “inactive” each time.

On to `CC(C)CC(=O)OC[C@H]1O[C@@](COC(=O)CC(C)C)(O[C@H]2O[C@H](CO)[C@@H](O)[C@H](O)[C@H]2O)[C@@H](OC(=O)CC(C)C)[C@@H]1OC(=O)CC(C)C`, for which the activation in assay [1] is -0.763%. Moreover, the Potency result in assay [2] and in assay [3] was “inactive” in each case.

In the case of `COC(=O)CC[C@H](NC(=O)[C@H](CC(C)C)NC(=O)OCc1ccccc1)C(=O)N[C@@H](Cc1cnc[nH]1)C(=O)N[C@@H](CC(=O)OC)C(=O)CF` (Cbz-LE(OMe)HD(OMe)-CH2F), the activation in assay [1] is 23.7%. Besides, the activity change, negative = inhibition in assay [2] was -2.9% [at 11.2 µM]; in assay [3], -9.94% [at 11.2 µM].

For `CC(=O)O[C@@H]1[C@@H](CO)O[C@@](CO)(O[C@H]2O[C@H](COC(=O)/C=C/c3ccccc3)[C@@H](O)[C@H](O)[C@H]2O)[C@H]1O`, the activation in assay [1] was 2.29%. Moreover, the Potency entry in assay [2] and in assay [3] was “inactive” each time.

Regarding `COc1c(C)c(OCC(O)C(C)(C)O)cc2c1COC2=O` (stereo unspecified), in assay [1], the activation was 5.34%. Besides, the Potency entry in assay [2] and in assay [3] was “inactive” in each case.

For `CC1CCC2(C(=O)OC3OC(CO)C(O)C(O)C3O)CCC3(C)C(=CCC4C5(C)CCC(O)C(C)(CO)C5CCC43C)C2C1(C)O` (stereo unspecified), the activation in assay [1] is -6.87%. Moreover, the Potency result in assay [2] and in assay [3] was “inactive” in each case.

Regarding `O=C(NCc1ccccc1-c1ccccc1C(=O)NCCc1ccccn1)OCc1ccccc1`, in assay [1], the activation was 1%. For the same compound, the Potency entry in assay [2] and in assay [3] was “inactive” each time.

With `O=c1[nH]c2ccc(C#CCN3CCC(Cc4ccccc4)CC3)cc2[nH]1`, the activation in assay [1] was -3.57%. In addition, the Potency entry in assay [2] and in assay [3] was “inactive” throughout.

On to `CNc1nc(Cc2ccccc2)nc2c1CCNC[C@@H]2C`, for which, in assay [1], the activation was 19%. Moreover, the Potency entry in assay [2] and in assay [3] was “inactive” in each case.
